Among all 31,000 sequences or so, about 1,400 (4.5%) were called active. Shown is part of a subset that was picked to be rich in actives. Values without a mark were called inactive.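 Rule for the calls: active = median seed-adjusted z-score above 1 or below -1; inactive = the rest.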

The assay is described as follows: Novel Modifiers of Survival Motor Neuron (SMN) Protein: Gene Identification via Genome-wide siRNA Screen.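 Note: luminescence tracks full-length SMN protein made from the SMN2 reporter.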 The conditions noted are these: HEK293T SMN2-luciferase reporter, siRNA knockdown, 72 h; actives lie on both sides. A digest of the protocol:
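HEK293T cells stably expressing an SMN2 splicing/cDNA-luciferase reporter were reverse-transfected with a druggable-genome siRNA library and read by luminescence at 72 hours; hits defined by MAD score above 1.0 or below -1.0.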
Background: A reporter such as luciferase makes a cellular process visible.
As for CCAUAAUGAUAGAGUUUAATT against SLC24A4, the median seed-adjusted z-score is 0.0358. The same measure for CACGAGCUAAAGUAAAAUATT against EGLN1: 2.05 (active); for GCUCAUACCUCGGAUGUCATT against GPR31: -0.0381; for GAACCAAAUUGUACGAGAATT against IRX3: -0.285. Take AGACGGUCCUCUUUCGACATT against LOC442229: the median seed-adjusted z-score is 0.183. Under GACGAUGAAUGAAAAGGCATT against NRBP1 stands -1.13 (active). The same measure for CCUAAGUUACUACUAGUAUTT against ENPP4: 0; for GACCAUGGAUAAUAAGAAATT against CLCN6: -0.136; for ACCGCUUCAUGUCUGCGUATT against SF3A2: -1.7 (active). Under GAAAGAUCCCUAUGGAAAATT against CAMK2G stands -0.107; under GUAGCUCAUUUGUAAGGAATT against ZNF578, -0.808. As for AGCCCAAGGUGGAACAAUCTT against CREM, the median seed-adjusted z-score was -2.37 (active). Consider GAUAUUUGCCUAUGCCUUUTT against ZMYND19, for which the median seed-adjusted z-score is 0.369. Under GGACCCAAGUCUUGCUGCATT against CARD18 stands 0.568; under CCGUAAACUUCAUAACAUUTT against DYRK1A, -1.3 (active); under GGGUAACUGUUGAUAACCATT against POGK, 0.938. As for GAUAUUCUCUGUGACGUGATT against BACH2, the median seed-adjusted z-score is 0. Turning to CGAGCUGCACGUUCCUAUATT against IRF7, the median seed-adjusted z-score was -0.304. Regarding GCCCUCUGUUGGAUAUCUATT against AZIN1, the median seed-adjusted z-score was -1.14 (active). For GCAUUUGCAAUGAAGGCUATT against DNER, the median seed-adjusted z-score was -0.316.

On to GGCUCCUUAUAUGACUAUUTT against ACVR1C, for which the median seed-adjusted z-score is -0.0005. With GGCGAAUUCCAUACCGUUATT against NEK2, the median seed-adjusted z-score was -0.276. For the sequence UCACGCUCCUGGACCAUUUTT against SLC6A3, the median seed-adjusted z-score is 0.457.

In the case of ACAUUGUGGUAGCCUUGUATT against LYN, the median seed-adjusted z-score was -0.178. In the case of GGCCGUGUACUGUAUCAUUTT against NUP93, the median seed-adjusted z-score was 1.01 (active).

Turning to AGGUUUGGCUCAACUCUGATT against P2RX2, the median seed-adjusted z-score is 0.0454.

As for CGAUUGCUUUUCUACCAACTT against SCP2, the median seed-adjusted z-score is 0.413. As for CGGGCUCCGUAGUCACAUUTT against NAALADL1, the median seed-adjusted z-score is -0.0444.

For the sequence CCUCGACUAUUUUAAGACATT against UBA1, the median seed-adjusted z-score is 1.34 (active). The same measure for GAACUAUGAAUAAAGCUUUTT against HAGHL: -0.334; for UGCUAGUCCUGGGAACAGATT against PPM1J: -0.901; for CACUUAUUCUGGUCCUUCATT against ELOVL3: 0. The same measure for GGUCUAAACUUGAUCCAAATT against CCAR1: -1.18 (active); for AGAAAGUGUACGACCCAAATT against NUCB1: 0.232; for GGCCCUUCAUCGAUAGCUATT against APEX2: -0.347. The same measure for GAAUGGACUGGUACCUAUUTT against ALDOB: -1.34 (active); for GGAGUCAAGUGAAGCAGAATT against L3MBTL2: -0.312.

For the sequence CCUCAUUGAUCAUCACCGATT against ZNF567, the median seed-adjusted z-score is -0.114. Under CUAGAGUCGCUGUUGAAGATT against DRAP1 stands 1.08 (active); under GAUCCUGAGUUAGAGAAGATT against METTL3, 0.261; under CGAACUUCCUCAUCGGCAATT against PRLHR, 0.

Consider CUACGAUUCUGGUGGAAUATT against TRRAP, for which the median seed-adjusted z-score was -1.25 (active). For the sequence GGAUGGGCCUUGAAGCCUUTT against GPR97, the median seed-adjusted z-score was -0.0155. Turning to CUAACGUAGAGGAAGCAUUTT against RAB11B, the median seed-adjusted z-score was -0.857. The same measure for GGGAAAGCUGGACUACUAATT against PIK3CB: 0.0911; for GGCCGUUUGUCAUUCCCUUTT against CBFA2T3: -0.135; for CCAUCGUCAUGGAUCCAGATT against KDR: 0.0728. Under GCAAUCUUGUUGUACACCATT against ZNF432 stands -0.124; under CCUCCUCUGCUUAUCGUAUTT against GLT8D1, 1.22 (active). Regarding GGUACCAACAAAUACGAUATT against INPP5J, the median seed-adjusted z-score is 0.223. In the case of GCAUCGUGAUCGUUCCAAUTT against CHD1L, the median seed-adjusted z-score is 0.63.

For GCGGAAAAGCUGUAUCUAUTT against POLR3E, the median seed-adjusted z-score was -0.55.

As for UGGUGUCAGUGGAUCGCUATT against GPR101, the median seed-adjusted z-score is -0.265. The same measure for GCUUAUUUAUGUAUCAAUATT against ADRB1: 1.06 (active); for CCAGUGUACUCAGUCUAUUTT against STAM2: -0.24; for CAAGGUAGCUCAGCACUGATT against PEX6: -0.281. Under CCUGAACAUUGGACCCUGUTT against CPSF1 stands 3.29 (active); under AAGACAUACCGACCUCUUATT against PPIL3, 0.282; under GAAGCUACAUGGGAAGUGUTT against SIRT7, -0.427. In the case of GAAUGGUCCUAAAACACCATT against NFE2L2, the median seed-adjusted z-score was -0.596. Under CACCAGGUCUGGAUAUUGATT against SF3A1 stands -1.09 (active); under CAGGGUCUAUGGUACCGUUTT against UBE3C, 0.0341; under GAACCGCUACAAGAACAUUTT against PTPN6, -0.515.

With UCUUAUCCUUUGUCGCAGATT against LMO3, the median seed-adjusted z-score was 0.496.

With GGGACUAUUCCAAAACCCATT against FLAD1, the median seed-adjusted z-score was 0.367.

Turning to AGUCUGUCCGAGUACUUCATT against LFNG, the median seed-adjusted z-score is -0.13. The same measure for CAUGAUCUCCGGCUACCUATT against SLCO2B1: 0.289. Under GUUUGUGACUGUAACCAUUTT against CTBP1 stands 0.105. Under CGGUGACUGUGAACGGCAATT against DNAJB8 stands -1.09 (active).

These data come from PubChem BioAssay AID1347426 (Functional Genomics Laboratory (NCATS/FGL), 2020).
